For assay [1], the target named is Luciferin 4-monooxygenase (Photinus pyralis) (UniProt P08659). Put plainly: Biochemical firefly luciferase enzyme assay for NPC (AID 624030). Note: nearly all actives have a fitted effect of over 70% in size. Note: potency is the fitted concentration of half-maximal effect. The essentials: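 Direct inhibition of firefly luciferase enzyme (10 nM final, 50 mM Tris Acetate) assessed by luminescence within 5 minutes. Percent activity scaled between DMSO and PTC124 positive control, with concentration-effect curves classified by fit quality and response.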
Luciferin 4-monooxygenase (Photinus pyralis), sequence (P08659 whole entry, looked up): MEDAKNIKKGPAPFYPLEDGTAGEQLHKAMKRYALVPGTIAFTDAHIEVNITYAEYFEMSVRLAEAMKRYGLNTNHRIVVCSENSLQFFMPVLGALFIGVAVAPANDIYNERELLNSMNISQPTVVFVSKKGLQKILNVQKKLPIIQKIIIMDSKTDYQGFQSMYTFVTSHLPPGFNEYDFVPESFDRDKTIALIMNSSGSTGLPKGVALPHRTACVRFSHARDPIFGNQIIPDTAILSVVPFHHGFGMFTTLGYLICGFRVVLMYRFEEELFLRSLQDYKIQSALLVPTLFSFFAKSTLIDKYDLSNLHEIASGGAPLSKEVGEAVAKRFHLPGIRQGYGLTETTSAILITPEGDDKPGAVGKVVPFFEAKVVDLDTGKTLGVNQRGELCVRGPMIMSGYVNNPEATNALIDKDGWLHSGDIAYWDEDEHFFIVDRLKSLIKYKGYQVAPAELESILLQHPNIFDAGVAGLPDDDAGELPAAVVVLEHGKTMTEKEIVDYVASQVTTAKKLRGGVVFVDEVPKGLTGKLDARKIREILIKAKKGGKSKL

A short description of assay [2]: S16 Schwann cell PMP22 intronic element firefly luciferase assay (AID 624032). Note: potency is the fitted concentration of half-maximal effect; nearly all actives have a fitted effect of over 30% in size. As to conditions: S16 rat Schwann cells, PMP22 element FLuc, 24 h. The method, boiled down:
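Luciferase reporter of PMP22 intronic-element expression in stably transfected S16 rat Schwann cells, read by ONE-Glo luminescence after 24 h compound exposure at 37 C. Activity scaled between DMSO (0%) and positive-control PTC124; concentration-effect curves quality-classified.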

A short description of assay [3]: S16 Schwann cell PMP22 intronic element beta-lactamase assay (AID 624044; calls by dose curve; note: potency is the fitted concentration of half-maximal effect; nearly all actives have a fitted effect of over 15% in size). The following applies: S16 rat Schwann cells, PMP22 element beta-lactamase FRET, 24 h. The method, boiled down: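 Rat S16 Schwann cells with beta-Lac driven by a PMP22 intronic element, compound-treated 24 h at 37 °C. LiveBLAzer FRET B/G read: 460 nm normalized to potassium clavulanate vs DMSO; 535 nm FRET as viability; concentration-effect curves classified.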

Assay [4] concerns the target Retinoic acid receptor RXR-alpha (Homo sapiens) (UniProt P19793). Briefly: qHTS assay for small molecule agonists of retinoid X receptor alpha signaling (AID 588544; calls by dose curve;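 note: 0% = DMSO basal wells and 100% = reference agonist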). On the technique in general: qHTS replaces the single test concentration by a dilution series.
Assay [5] has as its target Thyroid hormone receptor beta (Homo sapiens) (UniProt P10828). Put plainly: qHTS assay for small molecule agonists of thyroid hormone receptor beta signaling (AID 588545; calls by dose curve;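 note: 0% = DMSO only and 100% = 10 nM T3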). The method, boiled down:
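Compounds were tested as agonists in TR-UAS-bla-GripTite HEK 293 cells. After 18 hrs at 37 C, CCF4 substrate was added and fluorescence read after 2 hrs at room temperature.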

For assay [6] the target is unchanged. Briefly: qHTS assay for small molecule antagonists of thyroid hormone receptor beta signaling (AID 588547; active = well fitted inhibition curve with a large enough effect in the signal ratio, with a control signal flat, not every such curve was filed as active; the % refers to the signal ratio;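 note: cells stimulated with 0.4 nM T3 agonist during compound exposure; series mostly up to about 77 µM; % is set by controls: 0 for no effect and ±100 for the full control effect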). The following applies: TR-UAS-bla HEK293, beta-lactamase ratio, antagonist mode, 18 h. The method, boiled down:
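Inhibition of T3-driven (0.4nM final) beta-lactamase reporter activity was measured over 0.59 nM to 92 uM compound after 18 h at 37 C. The cells were GripTite HEK293 TR-UAS-bla in charcoal/dextran-stripped serum, with CCF4 ratio read-out and IC50 from Hill fits.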

In assay [7] the target is Voltage-gated inwardly rectifying potassium channel KCNH2 (Homo sapiens) (UniProt Q12809). Put plainly: qHTS Assay for Small Molecule Inhibitors of the Human hERG Channel Activity (AID 588834).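 Note: top concentration of the series differs between compounds; % is set by controls: 0 for no effect and ±100 for the full control effect; lower thallium flux fluorescence means stronger hERG block; nearly all actives have a fitted effect of over 50% in size.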 The essentials: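 Concentration-response qHTS measuring drop in thallium-sensitive dye signal. U2OS cells carrying BacMam hERG; compound exposure ~10 min, then stimulation buffer and 2 min read at 1 sec intervals.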
Voltage-gated inwardly rectifying potassium channel KCNH2 (Homo sapiens), sequence (Q12809 whole entry, looked up): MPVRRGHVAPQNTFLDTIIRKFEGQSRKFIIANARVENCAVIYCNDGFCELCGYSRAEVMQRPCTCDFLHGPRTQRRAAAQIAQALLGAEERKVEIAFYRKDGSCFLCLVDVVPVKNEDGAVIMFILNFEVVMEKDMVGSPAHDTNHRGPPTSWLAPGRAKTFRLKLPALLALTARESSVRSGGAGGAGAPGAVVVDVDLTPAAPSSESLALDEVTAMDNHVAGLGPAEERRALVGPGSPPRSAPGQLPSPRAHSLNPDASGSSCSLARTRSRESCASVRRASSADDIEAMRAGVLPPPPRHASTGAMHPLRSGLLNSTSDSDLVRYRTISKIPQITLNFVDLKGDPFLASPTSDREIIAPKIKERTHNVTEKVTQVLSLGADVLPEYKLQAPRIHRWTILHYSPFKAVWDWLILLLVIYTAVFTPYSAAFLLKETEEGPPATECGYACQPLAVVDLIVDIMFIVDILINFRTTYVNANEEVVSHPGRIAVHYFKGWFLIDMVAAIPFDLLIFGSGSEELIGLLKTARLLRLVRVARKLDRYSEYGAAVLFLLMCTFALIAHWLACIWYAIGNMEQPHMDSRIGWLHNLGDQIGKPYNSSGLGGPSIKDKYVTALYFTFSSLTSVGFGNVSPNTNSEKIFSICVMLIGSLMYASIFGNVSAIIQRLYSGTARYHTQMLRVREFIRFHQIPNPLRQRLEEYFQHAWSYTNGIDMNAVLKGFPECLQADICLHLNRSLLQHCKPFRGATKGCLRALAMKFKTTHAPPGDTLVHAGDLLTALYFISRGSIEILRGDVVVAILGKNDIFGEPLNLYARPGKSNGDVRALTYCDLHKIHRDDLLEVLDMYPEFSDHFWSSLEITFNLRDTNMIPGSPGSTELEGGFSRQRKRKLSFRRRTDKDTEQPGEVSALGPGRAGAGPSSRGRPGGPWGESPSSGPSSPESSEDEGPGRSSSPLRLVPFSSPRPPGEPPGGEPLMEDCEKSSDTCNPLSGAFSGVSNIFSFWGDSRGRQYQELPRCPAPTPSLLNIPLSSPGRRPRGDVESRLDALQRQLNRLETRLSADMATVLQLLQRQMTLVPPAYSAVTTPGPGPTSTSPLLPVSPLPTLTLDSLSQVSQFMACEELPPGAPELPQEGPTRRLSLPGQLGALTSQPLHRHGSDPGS

Assay [8] in a line: S16 Schwann cell viability assay (CellTiter-Glo assay) (AID 624031).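 Note: native untransfected S16 rat Schwann cells; cellular ATP luminescence as a viability measure; series mostly up to about 58 µM; plate controls were DMSO-treated cells for no effect and cell-free wells for full effect; nearly all actives have a fitted effect of over 70% in size.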 The method, boiled down: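 Cells were seeded at 500-750 per well in phenol red-free DMEM with 10% FBS and left overnight. Compounds or DMSO were pinned in, incubation ran 24 h at 37 °C/5% CO2, then CellTiter-Glo reagent was added and luminescence measured.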
A general note: Cellular ATP, detected with luciferase, serves as a proxy for viable cell number.

Assay [9] is described as follows: qHTS assay for small molecule activators of the p53 signaling pathway (AID 651743; active = well fitted activation curve with a large enough effect in the signal ratio, not every such curve was filed as active; the % refers to the signal ratio; note: series mostly up to about 92 µM; % of control where 0% means no effect). The following applies: HCT-116 p53RE-bla, beta-lactamase FRET ratio, 16 h; stronger effect = higher value. The method, boiled down: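 Screen for p53 pathway agonists uses stably transfected p53RE-bla HCT-116 cells, 4,000 per well, treated 16 h at 37 C with compounds in DMSO.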
Assay [10] is described as follows: qHTS assay for small molecule activators of the nuclear factor-kappa B (NF-kB) signaling pathway (AID 651749; active = well fitted activation curve with a large enough effect in the signal ratio; the % refers to the signal ratio; note: series mostly up to about 77 µM; % of control where 0% means no effect). As to conditions: NF-kB-bla ME-180 cells, beta-lactamase FRET ratio, 16 h; stronger effect = higher value. The method, boiled down:
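Stably transfected ME-180 line; NF-kB response element upstream of beta-lactamase. Treatment: compound or DMSO, 16 hr. Detection: fluorescent FRET substrate.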

Assay [11] is described as follows: qHTS assay for environmental chemicals that activate the Aryl hydrocarbon Receptor (AhR) signaling pathway (AID 651777). For activation: % of control where 0% means no effect. Note: nearly all actives have a fitted effect of over 15% in size. Note: potency is the fitted concentration of half-maximal effect. The following applies: 1A2-DRE human hepatoma cells, luciferase, 24 h; activation: stronger effect = higher value. The essentials:
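AhR activation is scored as a rise in luciferase from a stable DRE–CYP1A2 promoter construct in human hepatoma cells. Treatment lasts 24 hr at 37 C; detection uses One-Glo after 30 min at room temperature.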

Assay [12] deals with Peroxisome proliferator-activated receptor alpha (Homo sapiens) (UniProt Q07869). Briefly: qHTS assay for small molecule agonists of the peroxisome proliferator-activated receptor alpha (PPARalpha) signaling pathway (AID 651778). Note: % of control where 0% means no effect. The following applies: PathHunter PPARalpha complementation, chemiluminescence, 6 h; stronger effect = higher value. The method, boiled down:
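Chemiluminescence from complemented enzyme reported PPARalpha activation in cells after 6 hr of compound treatment at 37 C. The detection reagent was incubated for 60 min at room temperature, and compounds were scored as agonists.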

Assay [13] can be described thus: qHTS assay for small molecule antagonists of retinoid X receptor alpha signaling (AID 588546; active = well fitted inhibition curve with a large enough effect in the signal ratio, with a control signal flat, not every such curve was filed as active; the % refers to the signal ratio;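 note: cells stimulated with 9-cis-retinoic acid as agonist; % is set by controls: 0 for no effect and ±100 for the full control effect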). As to conditions: HEK293T RXRa-UAS-bla, beta-lactamase ratio, antagonist mode; measured here: W530 green channel, cytotoxicity proxy. The essentials: (§1)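 Beta-lactamase reporter inhibition, read as CCF4 fluorescence ratio (ex 405, em 460/530 nm) after 2 h at RT. HEK293T UAS-bla cells, 2500/well, were stimulated with 9-cis-RA at 500 or 100 nM final alongside test compound for 18 h at 37 C.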

Assay [14] concerns the target Retinoic acid receptor RXR-alpha (Homo sapiens) (UniProt P19793). Described as above. As to conditions: HEK293T RXRa-UAS-bla, beta-lactamase ratio, antagonist mode. The essentials: as §1
Assay [15] in a line: qHTS assay for small molecule agonists of the antioxidant response element (ARE) signaling pathway (AID 651741; active = well fitted activation curve with a large enough effect in the signal ratio; the % refers to the signal ratio; note: potency is the fitted concentration of half-maximal effect). The following applies: HepG2 ARE-bla reporter, beta-lactamase FRET ratio, 16 h. The essentials:
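Seeding 2,000 ARE-bla HepG2 cells per well preceded a 5 h incubation at 37 C/5% CO2 and a 16 h compound exposure at 37 C. Beta-lactamase reporter activity was then quantified by fluorescence after 2 h with LiveBLAzer B/G FRET substrate.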

Assay [16] in a line: qHTS assay for small molecule disruptors of the mitochondrial membrane potential - 1 hr assay (AID 651754; calls by dose curve; note: potency is the fitted concentration of half-maximal effect; nearly all actives have a fitted effect of over 35% in size). The essentials: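 HepG2 cells, attached overnight at 37C, were exposed to compound or DMSO vehicle for 1 hr at 37C, 5% CO2, then stained with Mito-MPS dye for 30 min. Red aggregate versus green monomer fluorescence reports membrane potential.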
A short description of assay [17]: qHTS assay for small molecule disruptors of the mitochondrial membrane potential - 5 hr assay (AID 651755; calls by dose curve; note: potency is the fitted concentration of half-maximal effect; nearly all actives have a fitted effect of over 40% in size). As to conditions: JC-1-type ratio dye. The method, boiled down: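 HepG2, 2,000 cells/well, overnight attach; cpd or DMSO 5 hr, 37C/5% CO2; Mito-MPS 30 min 37C; fluor 490/535 + 540/590 nm.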
Assay [18] concerns the target Nuclear receptor ROR-gamma (Homo sapiens) (UniProt P51449). Briefly: qHTS assay for small molecule antagonists of the retinoid-related orphan receptor gamma (ROR-gamma) signaling pathway (AID 651802). Note: series mostly up to about 92 µM; % is set by controls: 0 for no effect and ±100 for the full control effect; nearly all actives have a fitted effect of over 60% in size. The essentials: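 CHO cells carrying TET-inducible ROR-gamma and an ROR response element–luciferase reporter were exposed to compound, then induced with doxycycline. After 16hr at 37C, luminescence was read; lower signal indicates antagonism.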

The target in assay [19] is Tumor necrosis factor (Homo sapiens) (UniProt P01375). Briefly: qHTS assay to identify small molecules that stimulate Tumor Necrosis Factor-alpha (TNF-alpha) secretion (AID 651757; active = well fitted curve in the direction sought with a large enough effect in the signal ratio; the % refers to the signal ratio; note: 0% is about no effect). The method, boiled down: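 THP-1 cells were exposed to compounds for 17 hrs at 37 C, after which secreted TNF-alpha was measured by homogeneous HTRF (TR-FRET) using cryptate- and XL665-labeled anti-TNF-alpha antibodies, read after 3 hr at room temperature.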
Tumor necrosis factor (Homo sapiens), sequence (P01375 whole entry, looked up): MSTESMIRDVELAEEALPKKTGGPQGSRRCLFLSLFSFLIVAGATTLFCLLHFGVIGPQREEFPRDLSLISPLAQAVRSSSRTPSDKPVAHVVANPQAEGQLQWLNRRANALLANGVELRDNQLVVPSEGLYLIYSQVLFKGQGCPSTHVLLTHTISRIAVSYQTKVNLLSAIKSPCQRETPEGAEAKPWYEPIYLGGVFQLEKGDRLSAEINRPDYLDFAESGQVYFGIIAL

A short description of assay [20]: qHTS assay to identify small molecules that stimulate interleukin-8 (IL-8) secretion (AID 651758; active = well fitted activation curve with a large enough effect in the signal ratio; the % refers to the signal ratio; note: 0% is about no effect). The essentials: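 Secreted IL-8 measured by TR-FRET sandwich (cryptate and XL665 antibodies) from THP-1 cells exposed to compound overnight (16 hrs, 37 C).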

SMILES strings stand for the structures. Results filed as inconclusive are left out. Calls of active or inactive are those of the source. Unless noted, calls come from the whole dose curve; as a rule, active = well fitted curve in the direction sought with a large enough effect; inconclusive = small, poorly fitted or top-dose-only effect, or another doubt; inactive = no such curve, though single readings can be large; an effect the other way counts as inactive or inconclusive.

Nuclear receptor ROR-gamma (Homo sapiens), sequence (P51449 whole entry, looked up): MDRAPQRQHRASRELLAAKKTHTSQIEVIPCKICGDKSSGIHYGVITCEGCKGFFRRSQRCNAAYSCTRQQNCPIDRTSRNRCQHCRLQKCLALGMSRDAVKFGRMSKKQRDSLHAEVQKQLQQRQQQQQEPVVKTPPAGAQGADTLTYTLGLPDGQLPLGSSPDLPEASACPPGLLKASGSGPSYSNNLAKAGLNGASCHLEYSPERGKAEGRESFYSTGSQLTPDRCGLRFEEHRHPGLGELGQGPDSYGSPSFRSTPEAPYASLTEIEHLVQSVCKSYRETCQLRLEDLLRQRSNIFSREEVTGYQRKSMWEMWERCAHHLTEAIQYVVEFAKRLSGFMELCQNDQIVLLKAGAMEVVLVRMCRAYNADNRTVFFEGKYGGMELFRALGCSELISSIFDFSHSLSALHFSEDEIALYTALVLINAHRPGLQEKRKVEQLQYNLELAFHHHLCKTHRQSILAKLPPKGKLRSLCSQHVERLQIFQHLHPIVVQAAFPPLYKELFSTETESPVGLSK
Thyroid hormone receptor beta (Homo sapiens), sequence (P10828 whole entry, looked up): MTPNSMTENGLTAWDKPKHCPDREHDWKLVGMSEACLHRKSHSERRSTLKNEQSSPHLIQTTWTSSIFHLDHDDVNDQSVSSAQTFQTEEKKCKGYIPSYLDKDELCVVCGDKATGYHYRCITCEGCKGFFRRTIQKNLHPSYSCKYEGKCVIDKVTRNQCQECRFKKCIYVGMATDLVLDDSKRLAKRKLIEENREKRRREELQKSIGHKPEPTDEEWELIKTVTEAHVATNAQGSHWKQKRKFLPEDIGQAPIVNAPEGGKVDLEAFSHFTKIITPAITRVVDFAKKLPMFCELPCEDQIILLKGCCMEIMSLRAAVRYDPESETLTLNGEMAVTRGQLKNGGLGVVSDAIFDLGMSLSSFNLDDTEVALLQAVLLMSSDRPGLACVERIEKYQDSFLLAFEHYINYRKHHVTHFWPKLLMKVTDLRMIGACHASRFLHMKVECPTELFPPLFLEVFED
Peroxisome proliferator-activated receptor alpha (Homo sapiens), sequence (Q07869 whole entry, looked up): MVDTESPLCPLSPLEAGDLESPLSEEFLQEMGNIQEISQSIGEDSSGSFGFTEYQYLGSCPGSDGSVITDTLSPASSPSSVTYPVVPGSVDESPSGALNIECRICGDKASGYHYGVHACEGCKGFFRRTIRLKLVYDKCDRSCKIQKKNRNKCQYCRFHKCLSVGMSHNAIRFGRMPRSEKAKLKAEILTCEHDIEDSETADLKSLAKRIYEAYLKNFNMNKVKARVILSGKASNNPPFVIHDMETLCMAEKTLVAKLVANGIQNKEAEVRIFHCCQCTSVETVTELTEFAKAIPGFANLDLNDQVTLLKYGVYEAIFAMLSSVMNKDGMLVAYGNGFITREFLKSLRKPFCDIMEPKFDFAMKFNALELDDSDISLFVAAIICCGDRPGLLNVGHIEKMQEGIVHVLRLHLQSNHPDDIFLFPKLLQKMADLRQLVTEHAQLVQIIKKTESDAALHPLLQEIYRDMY
Retinoic acid receptor RXR-alpha (Homo sapiens), sequence (P19793 whole entry, looked up): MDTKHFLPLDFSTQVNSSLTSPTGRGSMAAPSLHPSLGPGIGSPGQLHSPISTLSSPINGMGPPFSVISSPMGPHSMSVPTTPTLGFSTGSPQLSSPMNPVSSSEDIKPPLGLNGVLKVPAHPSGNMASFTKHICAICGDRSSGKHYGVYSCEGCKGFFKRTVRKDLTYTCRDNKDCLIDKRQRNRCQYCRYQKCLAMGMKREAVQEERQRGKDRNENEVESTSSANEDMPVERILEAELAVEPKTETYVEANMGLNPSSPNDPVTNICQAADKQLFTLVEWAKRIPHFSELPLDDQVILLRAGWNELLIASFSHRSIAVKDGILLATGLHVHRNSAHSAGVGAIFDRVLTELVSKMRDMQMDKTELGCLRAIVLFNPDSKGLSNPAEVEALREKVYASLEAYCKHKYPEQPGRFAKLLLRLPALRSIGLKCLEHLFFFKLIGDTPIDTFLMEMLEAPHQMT

For the compound `CC[C@]1(O)CC2CN(CCc3c([nH]c4ccccc34)[C@@](C(=O)OC)(c3cc4c(cc3OC)N(C)[C@H]3[C@@](O)(C(=O)OC)[C@H](OC(C)=O)[C@]5(CC)C=CCN6CC[C@]43[C@@H]65)C2)C1` (stereo partly drawn), the Potency result in assay [1] is “inactive”. Further, the Potency in assay [2] is 0.721 µM (active); in [3], 0.224 µM (active).

Turning to `CC(=O)O[C@H]1C(=O)[C@@]2(C)[C@H]([C@H](OC(=O)c3ccccc3)[C@]3(O)C[C@H](OC(=O)[C@H](O)[C@@H](NC(=O)c4ccccc4)c4ccccc4)C(C)=C1C3(C)C)[C@]1(OC(C)=O)CO[C@@H]1C[C@@H]2O`, the call in assay [4], in assay [5], in assay [7] and in [8] was inactive. The activity change % (negative = inhibition) in assay [6] was -8.03% (inactive). Moreover, in [1], the Potency entry was “inactive”. Further, the activation is 23.6% (inactive) in assay [9], 4.74% (inactive) in assay [10] and 0.595% (inactive) in assay [11]. The max response in assay [12] was -1.23% (inactive).

Regarding `Nc1ccccc1N`, the compound was called inactive in assay [4], in assay [5], in assay [7] and in [18]. Moreover, the max response in [13] is 1.4%; in [14] it was -8.62% (inactive); in assay [12], -5.51% (inactive). Also, in assay [6], the activity change % (negative = inhibition) was -38.2% (inactive). The Potency in assay [1] is 2.63 µM (active); in [15], 18.8 µM (active); in [16] it was 3.76 µM (active); in assay [17], 5.96 µM (active). Also, the activation in [9] was 9.56% (inactive); in assay [10], -0.857% (inactive).

With `Cc1ccc(N)cc1O`, the compound was classed as inactive in assay [4], in assay [5], in assay [7], in assay [19], in assay [20] and in [18]. In addition, the results for the max response in assay [13], in assay [14] and in assay [12] were -3.5%, 0.585% (inactive) and -3.15% (inactive), respectively. Further, the activity change % (negative = inhibition) in assay [6] is -1.32% (inactive). Also, the Potency in assay [15] was 42.2 µM (active); in assay [16], 23.7 µM (active); in assay [11], 44.7 µM (active). Besides, the activation in [9] was 1.03% (inactive).

For the compound `CC(=O)O[C@@H]1CC(C)=C2[C@H]1[C@H](C)CC[C@H]2/C=C(\C)C(=O)O`, the result in assay [4], in assay [5], in [7], in assay [19] and in assay [18] was inactive. Also, the max response was -4.2% in assay [13], 22.1% (inactive) in assay [14] and -0.232% (inactive) in assay [12]. The activity change % (negative = inhibition) in assay [6] was 19.9% (inactive). Further, the activation in assay [9] is -5.82% (inactive); in assay [10] it was 0.932% (inactive); in assay [11], -0.287% (inactive).

(Values after PubChem BioAssay (NCATS).)
